# Assay results published in PubChem BioAssay AID1645857 (Buhrlage Lab, Dana-Farber Cancer Institute and Novartis …, 2021).
# Hit rate of the full screen: of about 47,000 compounds, about 1,400 (3%) were called active. The full list was thinned out, with actives kept by preference. Unmarked numbers belong to inactive results. Rule as the data show it: active = inhibition above about 30%; inactive = the rest.
# Target: Ubiquitin carboxyl-terminal hydrolase 28 (Homo sapiens) (UniProt Q96RU2)
# Assay: inhibitors of human USP28 deubiquitinase (AID 1645857)
# Conditions: purified USP28, Ub-rhodamine cleavage fluorescence, 30 min; at 25 µM; active compounds read high
# Ubiquitin carboxyl-terminal hydrolase 28 (Homo sapiens), sequence (Q96RU2 whole entry, looked up): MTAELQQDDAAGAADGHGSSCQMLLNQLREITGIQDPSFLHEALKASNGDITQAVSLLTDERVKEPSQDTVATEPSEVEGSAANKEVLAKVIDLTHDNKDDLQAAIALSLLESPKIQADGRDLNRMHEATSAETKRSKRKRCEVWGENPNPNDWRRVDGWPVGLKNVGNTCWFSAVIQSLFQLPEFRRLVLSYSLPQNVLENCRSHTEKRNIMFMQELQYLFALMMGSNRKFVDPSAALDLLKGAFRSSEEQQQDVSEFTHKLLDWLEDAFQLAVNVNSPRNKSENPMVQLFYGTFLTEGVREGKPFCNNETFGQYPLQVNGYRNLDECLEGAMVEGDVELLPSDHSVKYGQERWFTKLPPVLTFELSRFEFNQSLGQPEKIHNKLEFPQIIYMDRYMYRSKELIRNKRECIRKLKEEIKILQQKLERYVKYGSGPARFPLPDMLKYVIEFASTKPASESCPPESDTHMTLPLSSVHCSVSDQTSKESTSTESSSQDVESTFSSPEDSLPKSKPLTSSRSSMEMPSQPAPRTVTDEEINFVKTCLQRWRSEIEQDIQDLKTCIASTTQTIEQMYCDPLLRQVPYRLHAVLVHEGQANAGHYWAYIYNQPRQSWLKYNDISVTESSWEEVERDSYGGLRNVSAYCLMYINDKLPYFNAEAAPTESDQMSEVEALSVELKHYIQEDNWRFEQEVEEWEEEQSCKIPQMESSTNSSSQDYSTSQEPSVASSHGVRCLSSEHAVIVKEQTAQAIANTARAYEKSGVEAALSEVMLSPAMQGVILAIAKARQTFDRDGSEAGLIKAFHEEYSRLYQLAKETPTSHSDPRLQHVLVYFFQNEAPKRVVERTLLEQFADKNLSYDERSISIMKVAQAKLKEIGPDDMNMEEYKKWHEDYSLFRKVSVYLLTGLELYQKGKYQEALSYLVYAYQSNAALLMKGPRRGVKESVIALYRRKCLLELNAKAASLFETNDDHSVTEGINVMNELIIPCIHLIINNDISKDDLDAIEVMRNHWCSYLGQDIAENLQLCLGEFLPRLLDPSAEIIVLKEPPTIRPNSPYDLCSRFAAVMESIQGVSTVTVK
row,SMILES,inhibition
1,O=C(Cn1cnc2c(sc3ccccc32)c1=O)Nc1ccc2c(c1)OCCO2,38.1% (active)
2,CC1CCN(c2nc(F)c3c(c2F)S(=O)(=O)CCN3Cc2cccnc2)CC1,-20.5%
3,O=C(CSc1ncnc2c1oc1ccccc12)NC1CCCC1,46.9% (active)
4,COc1ccc(NC(=O)c2sc(N3CCOCC3)nc2-c2ccccc2)c(OC)c1,15.1%
5,COc1ccc(CNC(=O)c2ccccc2-c2ncc(-c3ccccc3)o2)cc1,21.9%
6,Cc1ccc(-c2nnc(CCC(=O)O)o2)cc1,-0.555%
7,COC(=O)c1cc2c(ccn2C)n1CC(=O)NC1CCCC1,-250%
8,CCc1ccccc1NC(=O)N1CCCC1c1ccnn1CC (stereo unspecified),12.8%
9,Cc1cc(=O)[nH]c(C2CN(C(=O)c3cccc4c3OCCO4)CCO2)n1 (stereo unspecified),-1.67%
10,C#CCOc1ccc2ccccc2c1CN1CCc2ccccc2C1,39.7% (active)
11,Cc1ccc(C)c(CSC2=NCCN2C(=O)c2ccco2)c1,70.4% (active)
12,CCOc1cccc(C(=O)N2CCC(c3nc4ccccc4o3)CC2)c1,-7.65%
13,CCn1c(SCc2cccc(C)c2)nnc1-c1cnccn1,58.5% (active)
14,Cc1cc(C)n2c(SCC(=O)Nc3cc(C(C)(C)C)nn3-c3ccccc3)nnc2n1,6.69%
15,CN(C)C(=O)CN1CCC2(CC1)CN(Cc1ccccn1)C(=O)CO2,8.76%
16,CCOC(=O)c1cc2c(ccn2C)n1CC(=O)Nc1ccc2c(c1)OCCO2,-34.6%
17,Cc1nc(C2CCCN(C(=O)c3cccnc3N)C2)nc2c1CC(=O)N2Cc1ccccc1 (stereo unspecified),-6.04%
18,Cc1noc(CNC(=O)c2cc(-c3ccco3)on2)n1,-29.2%
19,CN1CCCN(C(=O)C2CCCCC2)CC1,-7.1%
20,COc1ccccc1CNC(=O)c1c(O)c2cccnc2n(-c2ccccc2)c1=O,-16.9%
21,CC1CCc2c(sc3ncnc(OCc4cccc([N+](=O)[O-])c4)c23)C1 (stereo unspecified),94.8% (active)
22,COC(=O)c1ccc(C2c3[nH]c4ccccc4c3C[C@H]3C(=O)N(CC4CCCO4)CC(=O)N23)cc1 (stereo partly specified),-2.7%
23,CCc1ccc(-n2c(SC(CC)C(=O)NCCOC)nc3n[nH]c(C)c3c2=N)cc1 (stereo unspecified),-17.1%

row,SMILES,inhibition
1,O=C(Cn1cccc(-c2nc(-c3ccccc3)no2)c1=O)Nc1ccccc1F,6.71%
2,CCN(CC)c1ccc(NC(=O)Nc2ccc(OCc3ccccc3)cc2)cc1,-7.22%
3,Clc1ccc(C[n+]2cc(-c3ccc(Cl)cc3)n3c2CCC3)cc1,54.6% (active)
4,COc1cccc(-c2cc(C(=O)N3CCN(c4ccc(N5CCOCC5)nn4)CC3)[nH]n2)c1,69.8% (active)
5,CCCCc1nc2sc3c(SCC(=O)NCc4ccccc4)ncnc3c2c2c1CCC2,54.5% (active)
6,O=C(c1ccc2cc[nH]c2c1)N1CCCC2(COCCN(CC3CC3)C2)C1 (stereo unspecified),-13.8%
7,Cc1ccccc1NC(=O)c1ccc(-c2nc3cccnc3n(C3CCCC3)c2=O)cc1,-11.7%
8,O=C(Nc1ccc2c(c1)OCO2)c1sc2cc(Cl)ccc2c1Cl,-10.3%
9,COC(=O)c1ccc(C(=O)NCC2(O)CCc3ccccc32)cc1 (stereo unspecified),6.5%
10,Cc1ccc(CC(=O)Nc2nnc(C3CC(=O)N(c4ccc(C)c(C)c4)C3)s2)cc1 (stereo unspecified),13.1%
11,COc1cccc(NC(=O)C(C#N)C(=O)C2CC2c2cccc(C)c2)c1 (stereo unspecified),26.5%
12,O=C(Cc1ccc(F)cc1)Nc1ccccc1Cc1ccccc1,11.8%
13,Cc1cc(C)c(-c2nnc(NC(=O)c3ccc(-c4ccccc4)cc3)s2)c(C)c1,-5.98%
14,CCOc1ccc2nc3sc(C(=O)N4CCCC4)c(N)c3cc2c1,-2.52%
15,COc1cccc(-c2cnc(C(O)c3sccc3C)[nH]2)c1 (stereo unspecified),-14.5%
16,CCc1nnc(C2CCN(C(=O)c3ccc(F)cc3F)CC2)s1,-5.47%
17,O=C(CN1CCC2(CC=CCN(CCc3ccccc3)C2=O)CC1)Nc1ccc(F)cc1,-25.4%
18,CCOc1ccc2[nH]c3c(=O)n(Cc4cccnc4)cnc3c2c1,13.7%
19,O=S(=O)(Nc1ccc(Cc2ccncc2)cc1)c1ccc2c(c1)OCCO2,9.83%
20,O=C(c1cccc(Nc2ncccn2)c1)N1CCOCC2(C1)CN(c1ccccc1)C(=O)O2 (stereo unspecified),-1.6%
21,CC1CCCCN1CC(=O)N1CCc2cc(S(N)(=O)=O)ccc21 (stereo unspecified),-35.3%
22,Cc1ccc(-n2cc(-c3noc(C(=O)Nc4ccc(F)cc4C)n3)nn2)cc1,13.4%
23,CN1CCC(N(C)C(=O)c2ccc(Cl)c(S(=O)(=O)Nc3ccccc3C(=O)N(C)C3CCN(C)CC3)c2)CC1,-0.184%

row,SMILES,inhibition
1,CCCC(=O)Nc1nc2ccc(CCC(=O)NCc3ccc(F)cc3)cc2s1,-4.54%
2,CCOc1ccccc1C1c2[nH]c3ccccc3c2C[C@H]2C(=O)N(CCCc3ccccc3)CC(=O)N12 (stereo partly specified),-32.1%
3,CN1CCN(c2ncc3c(=O)n(CC4CCCO4)ccc3n2)CC1 (stereo unspecified),-10.1%
4,O=C(O)c1cc(-c2ccc(-c3ccccc3F)o2)nc2ccc(F)cc12,-179%
5,CC1CCN(c2ccc(C(=O)NCc3ccc(F)cc3)cc2[N+](=O)[O-])CC1,0.654%
6,CCCCNC(=O)Cc1csc(COc2ccc(C)cc2)n1,2.41%
7,Nn1c(SCC(=O)Nc2ccccc2F)nnc1-c1n[nH]c2c1CCC2,-7.92%
8,O=C(c1cc2c(=O)n3ccccc3nc2n1Cc1ccccc1)N1CCN(c2ccccc2)CC1,-0.309%
9,Fc1cccc(Nc2nc(-c3ccncc3)nc3c2CCC3)c1,5.32%
10,Cc1cc(C(=O)CSc2nnc(-c3ccc(F)cc3)n2C)c(C)n1C,-21.9%
11,COC(=O)COc1cccc2c(=O)n(CC(=O)N3CCc4ccccc43)ccc12,36% (active)
12,COc1ccc(NC(=O)CC[C@@H]2NC(=O)N([C@@H](C)c3ccccc3)C2=O)cc1,8.47%
13,O=C(CCc1nnc2n(Cc3ccc(Cl)cc3)c(=O)c3ccccc3n12)NCCN1CCOCC1,-1.7%
14,O=C(NCc1cccnc1)C1CCN(c2cnc(N3CCCCCC3)nc2)CC1,60.9% (active)
15,CC(=O)Nc1cccnc1-c1ccc(C(=O)Nc2ccc(C)c(C)c2)cc1,37.1% (active)
16,O=C(NCCc1ccccc1)c1ccc2c(=O)nc3c(-c4ccccc4F)n[nH]n3c2c1,-8.97%
17,CC(C)Cc1cc(-c2nn3c(-c4ccccc4Cl)nnc3s2)n[nH]1,30.4% (active)
18,CC1CCN(S(=O)(=O)N2CCCC(C(=O)Nc3ccccc3Cl)C2)CC1 (stereo unspecified),-2.94%
19,Oc1cccc2nc3c(O)cccc3nc12,61.8% (active)
20,COc1cc(O)sc1C=Nc1ccc(Oc2ccccc2)cc1,40.7% (active)
21,Cc1cc(C)c(NC(=O)CCN2C(=O)c3cccnc3Sc3ccccc32)c(C)c1,32.4% (active)
22,COc1ccc(OC)c(-n2c(CNC(=O)c3ccco3)nnc2SCC(=O)N2CCc3ccccc32)c1,0.00951%
23,COc1ccc(NS(=O)(=O)c2cc(NC(=O)/C=C/c3cccc(OC)c3)ccc2OC)cc1,19.1%

row,SMILES,inhibition
1,O=C(Cn1cc(C(F)(F)F)ccc1=O)Nc1ccc2c(c1)OCCO2,15.1%
2,NCCCC(=O)N1CCC2(CC1)C(=O)NCN2C(=O)Cc1ccccc1,-0.0141%
3,COc1ccc(CNC(=O)c2[nH]nc3c2CCc2ccccc2-3)cc1,30.6% (active)
4,CCCOc1ccc(NC(=O)c2ccc(Br)cc2)c2cccnc12,-10.2%
5,Cc1ccc(Cl)cc1NC(=O)N1CCc2nc(N3CCCCC3)ncc2C1,-54.3%
6,O=C(COC(=O)C1CCN(S(=O)(=O)c2c(Cl)cccc2Cl)CC1)Nc1ccc2c(c1)CCC2,15.4%
7,COc1ccc(CCNC(=O)c2ccccc2OCc2ccc(F)cc2)cc1,10.8%
8,CC(C)C(=O)Nc1nc2ccc(CCC(=O)Nc3ccc(F)cc3)cc2s1,-0.104%
9,O=C(N[C@H]1C[C@@H]2C[C@H]1N(C(=O)c1ccc3c(c1)OCO3)C2)c1ccccc1,-126%
10,CS(=O)(=O)c1ccc(Oc2ncc(-c3cccs3)cn2)cc1,3.89%
11,CC(Nc1nc2ccccc2nc1NS(=O)(=O)c1cc(Cl)ccc1Cl)c1ccccc1 (stereo unspecified),-235%
12,CCOc1ccc(NC(=S)Nc2ccc(Cc3ccncc3)cc2)cc1,36.8% (active)
13,CC(CCc1ccccc1)NCc1c(C(=O)O)n(Cc2ccccc2F)c2ccccc12 (stereo unspecified),23%
14,Cc1cc(-c2ncc(C)[nH]2)nc(C2CCCCN2C(=O)c2ccccc2)n1 (stereo unspecified),5.54%
15,CN(Cc1cccnc1Oc1ccccc1)C(=O)c1cnccn1,-1.11%
16,COc1cccc(N2C(=O)c3cccnc3C2Nc2ccc(C)c(C)c2)c1 (stereo unspecified),-14.4%
17,COc1ccc(/C=C/C(=O)Nc2ccc3c(c2)OCCO3)cc1Br,76.8% (active)
18,COc1cccc(C2C(C(=O)Nc3ccccc3C)=C(C)Nc3ncnn32)c1OCc1ccccc1 (stereo unspecified),2.46%
19,Cc1ccc(CCNCc2c(C(=O)O)n(C)c3ccccc23)cc1,-5.83%
20,COCCn1ccc(-c2cc(C(=O)N3CCCN(C)CC3)c3ccccn23)n1,-61%
21,COc1ccccc1C(=O)Nc1cccc(Oc2ccccc2)c1,19.6%
22,Cc1ccc(NC(=O)CSc2nnc(-c3cnccn3)n2Cc2ccco2)cc1C,-1.17%
